Assay results: PubChem BioAssay AID1159580 (chemical genetic matrix, 2015)
About 2,000 (36%) of roughly 5,500 compounds were called active. About 18% were inconclusive and are not listed. No stated cut-off is given here; in the data, active means normalized growth mostly below about 0.91 (no sharp cut-off); inconclusive means no clear call, values can overlap the other calls; inactive means mostly above about 0.92. The list shows a part of the results.

Assay: chemical genetic growth profiling, strain panel (AID 1159580);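 further: tested at 20 µM; growth read once vehicle control cultures reached saturation at 30 °C; 1 = growth at the plate median or of vehicle wells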
Details: growth OD

Measured: normalized growth

CON
inactive: S. cerevisiae deletion strains, locus YJR075W, strain HOC1, stronger effect = lower value 1.02 | S. cerevisiae deletion strains, locus YKL009W, strain mrt4, stronger effect = lower value 0.978 | S. cerevisiae deletion strains, locus YKL068W, stronger effect = lower value 0.992 | S. cerevisiae deletion strains, locus YKL085W, strain MDH1 (second series), stronger effect = lower value 1.04 | S. cerevisiae deletion strains, locus YKL085W, strain MDH1, stronger effect = lower value 1.04 | S. cerevisiae deletion strains, locus YKL160W, strain elf1, stronger effect = lower value 1.06 | S. cerevisiae deletion strains, locus YKL190W, strain CNB1, stronger effect = lower value 1 | S. cerevisiae deletion strains, locus YKR001C, strain vps1, stronger effect = lower value 0.989 | S. cerevisiae deletion strains, locus YKR026C, strain gcn3, stronger effect = lower value 0.993 | S. cerevisiae deletion strains, locus YKR091W, strain srl3, stronger effect = lower value 0.998 | S. cerevisiae deletion strains, locus YLL001W, strain dnm1, stronger effect = lower value 1 | S. cerevisiae deletion strains, locus YLL026W, stronger effect = lower value 1.01 | S. cerevisiae deletion strains, locus YLL041C, strain sdh2, stronger effect = lower value 0.988 | S. cerevisiae deletion strains, locus YLR027C, strain aat2, stronger effect = lower value 1.01 | S. cerevisiae deletion strains, locus YLR039C, strain RIC1, stronger effect = lower value 1.01 | S. cerevisiae deletion strains, locus YLR058C, strain SHM2, stronger effect = lower value 1.01 | S. cerevisiae deletion strains, locus YLR102C, strain apc9, stronger effect = lower value 0.989 | S. cerevisiae deletion strains, locus YLR113W, strain HOG1, stronger effect = lower value 0.988 | S. cerevisiae deletion strains, locus YLR221C, strain rsa3, stronger effect = lower value 0.984 | S. cerevisiae deletion strains, locus YLR258W, strain gsy2, stronger effect = lower value 1.01 | S. cerevisiae deletion strains, locus YLR262C, strain YPT6 (second series), stronger effect = lower value 0.999 | S. cerevisiae deletion strains, locus YLR262C, strain YPT6, stronger effect = lower value 1.01 | S. cerevisiae deletion strains, locus YLR268W, strain sec22, stronger effect = lower value 0.995 | S. cerevisiae deletion strains, locus YLR320W, strain mms22, stronger effect = lower value 1.02 | S. cerevisiae deletion strains, locus YLR330W, strain CHS5, stronger effect = lower value 1.01 | S. cerevisiae deletion strains, locus YLR342W, strain FKS1 (second series), stronger effect = lower value 0.999 | S. cerevisiae deletion strains, locus YLR342W, strain FKS1, stronger effect = lower value 1.01 | S. cerevisiae deletion strains, locus YLR357W, strain rsc2, stronger effect = lower value 0.97 | S. cerevisiae deletion strains, locus YLR370C, strain arc18, stronger effect = lower value 1.04 | S. cerevisiae deletion strains, locus YLR371W, strain rom2, stronger effect = lower value 0.99 | S. cerevisiae deletion strains, locus YLR384C, strain iki3, stronger effect = lower value 1.01 | S. cerevisiae deletion strains, locus YLR418C, strain cdc73, stronger effect = lower value 1.03 | S. cerevisiae deletion strains, locus YML016C, strain PPZ1, stronger effect = lower value 1 | S. cerevisiae deletion strains, locus YML032C, strain rad52, stronger effect = lower value 1.01 | S. cerevisiae deletion strains, locus YML120C, strain ndi1, stronger effect = lower value 1 | S. cerevisiae deletion strains, locus YML124C, strain tub3, stronger effect = lower value 0.987 | S. cerevisiae deletion strains, locus YMR058W, strain fet3, stronger effect = lower value 0.998 | S. cerevisiae deletion strains, locus YMR078C, strain ctf18, stronger effect = lower value 0.99 | S. cerevisiae deletion strains, locus YMR125W, strain sto1, stronger effect = lower value 0.987 | S. cerevisiae deletion strains, locus YMR129W, stronger effect = lower value 1.02 | S. cerevisiae deletion strains, locus YMR205C, strain PFK2, stronger effect = lower value 1 | S. cerevisiae deletion strains, locus YMR223W, strain ubp8, stronger effect = lower value 0.993 | S. cerevisiae deletion strains, locus YMR231W, strain pep5, stronger effect = lower value 0.996 | S. cerevisiae deletion strains, locus YMR263W, strain SAP30, stronger effect = lower value 1 | S. cerevisiae deletion strains, locus YMR307W, strain GAS1, stronger effect = lower value 1.09 | S. cerevisiae deletion strains, locus YNL067W, strain RPL9B, stronger effect = lower value 1.03 | S. cerevisiae deletion strains, locus YNL071W, strain lat1, stronger effect = lower value 0.985 | S. cerevisiae deletion strains, locus YNL153C, strain GIM3, stronger effect = lower value 1.04 | S. cerevisiae deletion strains, locus YNL183C, strain NPR1, stronger effect = lower value 0.927 | S. cerevisiae deletion strains, locus YNL209W, strain ssb2, stronger effect = lower value 1.01 | S. cerevisiae deletion strains, locus YNL233W, strain BNI4, stronger effect = lower value 1.04 | S. cerevisiae deletion strains, locus YNL248C, strain rpa49, stronger effect = lower value 1.02 | S. cerevisiae deletion strains, locus YNL250W, strain rad50, stronger effect = lower value 0.99 | S. cerevisiae deletion strains, locus YNL271C, strain bni1, stronger effect = lower value 0.986 | S. cerevisiae deletion strains, locus YNL298W, strain CLA4, stronger effect = lower value 0.981 | S. cerevisiae deletion strains, locus YNL307C, strain MCK1, stronger effect = lower value 0.993 | S. cerevisiae deletion strains, locus YNL322C, strain KRE1 (second series), stronger effect = lower value 1.01 | S. cerevisiae deletion strains, locus YNR049C, strain mso1, stronger effect = lower value 1 | S. cerevisiae deletion strains, locus YNR052C, strain pop2, stronger effect = lower value 0.978 | S. cerevisiae deletion strains, locus YOL006C, strain TOP1, stronger effect = lower value 1.08 | S. cerevisiae deletion strains, locus YOL012C, strain htz1 1.2 | S. cerevisiae deletion strains, locus YOL147C, strain pex11, stronger effect = lower value 0.998 | S. cerevisiae deletion strains, locus YOR001W, strain rrp6, stronger effect = lower value 0.968 | S. cerevisiae deletion strains, locus YOR061W, strain CKA2, stronger effect = lower value 1 | S. cerevisiae deletion strains, locus YOR069W, strain VPS5, stronger effect = lower value 0.993 | S. cerevisiae deletion strains, locus YOR070C, strain gyp1, stronger effect = lower value 1.02 | S. cerevisiae deletion strains, locus YOR080W, strain dia2, stronger effect = lower value 0.996 | S. cerevisiae deletion strains, locus YOR083W, strain WHI5, stronger effect = lower value 1.03 | S. cerevisiae deletion strains, locus YOR106W, strain vam3, stronger effect = lower value 1.02 | S. cerevisiae deletion strains, locus YOR136W, strain idh2, stronger effect = lower value 0.98 | S. cerevisiae deletion strains, locus YOR144C, strain elg1, stronger effect = lower value 0.995 | S. cerevisiae deletion strains, locus YOR184W, strain ser1, stronger effect = lower value 0.958 | S. cerevisiae deletion strains, locus YOR231W, strain MKK1, stronger effect = lower value 1.04 | S. cerevisiae deletion strains, locus YOR265W, strain rbl2, stronger effect = lower value 1.01 | S. cerevisiae deletion strains, locus YOR270C, strain vph1, stronger effect = lower value 1.04 | S. cerevisiae deletion strains, locus YOR290C, strain snf2, stronger effect = lower value 1.07 | S. cerevisiae deletion strains, locus YOR316C, strain cot1, stronger effect = lower value 0.983 | S. cerevisiae deletion strains, locus YPL051W, strain arl3, stronger effect = lower value 1.04 | S. cerevisiae deletion strains, locus YPL055C, strain LGE1, stronger effect = lower value 1.09 | S. cerevisiae deletion strains, locus YPL078C, strain atp4, stronger effect = lower value 1.04 | S. cerevisiae deletion strains, locus YPL106C, strain sse1, stronger effect = lower value 1.01 | S. cerevisiae deletion strains, locus YPL240C, strain hsp82, stronger effect = lower value 1 | S. cerevisiae deletion strains, locus YPL256C, strain CLN2, stronger effect = lower value 0.993 | S. cerevisiae deletion strains, locus YPR119W, strain clb2, stronger effect = lower value 0.99 | S. cerevisiae deletion strains, locus YPR141C, strain kar3, stronger effect = lower value 0.989 | S. cerevisiae deletion strains, locus YPR163C, strain tif3, stronger effect = lower value 0.991 | S. cerevisiae deletion strains, locus YPR167C, strain met16, stronger effect = lower value 0.984 | S. cerevisiae deletion strains, strain wtn01, stronger effect = lower value 0.978 | S. cerevisiae strains, strain wild type, stronger effect = lower value 0.997
